A selection: hits, their analogues and other compounds. The true share with any hit is near 3.5%.
FBW7 activator = human FBW7 E3 ligase activation, primary screen; 650,000 tested, 0.13% active; Q969H0; normalized activity (activation), % at 26.1 µM; AID 1259310; AlphaScreen FBW7–phospho-cyclin E peptide binding, activator screen; in the data active = normalized activity above about 1.9%;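 also: purified mutant Fbw7 with reduced substrate affinity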
GPR151 activ = human GPR151 activation; activation, % at 11.2 µM; AID 1508602; PathHunter beta-arrestin GPR151 cells, luminescence; 650,000 tested, 1% active; Q8TDV0; in the data active = activation above about 4.9%;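 also: 0% = median of compound wells and 100% = cells with positive control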
TEAD-YAP block = TEAD-YAP interaction inhibition; HEK-TIYL cells, TEAD-Gal4/YAP UAS-luciferase luminescence; inhibition, % at 9.12 µM; 640,000 tested, 1.4% active; in the data active = inhibition above about 32%;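 also: 0% = median of test compound wells and 100% = reference inhibitor wells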
MITF inh = blocks human microphthalmia-associated transcription factor; 650,000 tested, 0.91% active; inhibition, % at 2.6 µM; AlphaScreen MITF homodimerization, bead proximity signal; in the data active = inhibition above about 50%;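 also: 0% = vehicle wells with protein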
GPR151 conf act = confirmation of human GPR151 activators; shares compounds with GPR151 activ; GPR151 PathHunter beta-arrestin cells, luminescence, 90 min; % of EA-reagent control over plate median; activation, % at 11.2 µM; 6,700 tested, under 10 active; AID 1508609;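 active = mean percent activation across replicates above the confirmation screen cutoff of 4.91%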
GPR119 counter = activates human GPR119 in a GPR151 counter-screen; 6,700 tested, 0.3% active; GPR119 PathHunter beta-arrestin cells, luminescence, 90 min; 0 = compound-well median, 100 = enzyme-acceptor control; activation, % at 11.2 µM; AID 1508611; shares compounds with GPR151 activ;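 active = mean percent activation in the counterscreen above 29.09%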;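 also: counterscreen on off-target GPR119 to flag nonselective hits from the GPR151 activator screen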
Target sequence (Q8TDV5 whole entry, looked up): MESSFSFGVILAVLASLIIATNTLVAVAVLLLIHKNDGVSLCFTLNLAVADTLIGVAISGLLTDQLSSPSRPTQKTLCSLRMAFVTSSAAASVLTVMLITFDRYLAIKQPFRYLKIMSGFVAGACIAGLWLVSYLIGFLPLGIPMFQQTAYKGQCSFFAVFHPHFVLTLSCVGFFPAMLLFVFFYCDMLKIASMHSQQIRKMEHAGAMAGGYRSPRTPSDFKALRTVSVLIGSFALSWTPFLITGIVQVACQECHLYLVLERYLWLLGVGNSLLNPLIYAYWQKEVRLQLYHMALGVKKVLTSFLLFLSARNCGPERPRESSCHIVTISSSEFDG
Active calls of the source: *; . = no result shown.

SMILES	FBW7 activator	GPR151 activ	TEAD-YAP block	MITF inh	GPR151 conf act	GPR119 counter
Cc1ccc(N2CC(NC(=O)Nc3ncccc3C)CC2=O)cc1 (centres undefined)	0	5.9*	3	-5	0	2
CC(NC(=O)CCSCCC(=O)NC(C)c1ccccc1)c1ccccc1 (centres undefined)	0	-2	-7	6	.	.
COc1ccc(CCNc2nc(Nc3cnccn3)nc3c2ncn3C2CCCCC2)cc1	0	-1	14	-8	.	.
COc1ccc(/C=C2\SC(=O)N(CC(=O)Nc3ccc(F)cc3)C2=O)cc1O	0	6.2*	1	-8	1	10
CCOC(=O)c1cccc(N2C(=O)c3cccc4cccc(c34)C2=O)c1	1	-1	8	0	.	.
CCN=c1scc(-c2cc(OC)ccc2OC)n1/N=C/c1ccsc1	0	1	5	8	.	.
CN(C)c1c2c(c(C#N)c3nc4ccccc4n13)CCC2	0	-1	3	-18	.	.
C#CCN(C)C(=O)c1c(C(F)(F)F)nc2ccc(C)cn12	1	-1	14	12	.	.
COc1cccc(Nc2ncnc3c2cnn3-c2ccc(Cl)cc2)c1	0	-1	1	-6	.	.
OCCNCCCCOc1ccc(OCc2ccccc2)cc1	0	6.2*	6	5	0	-18
CC(Oc1ccc(C(C)(C)C)cc1)C(=O)NC1CCS(=O)(=O)C1 (centres undefined)	0	5.2*	3	-13	0	-7
COc1cc2c(cc1OC)CN(CCC(c1ccccc1)c1ccccc1)CC2	0	-1	-6	-3	.	.
O=C1CCCN1CCCNc1nc(-c2csc3ccccc23)nc2c1ncn2-c1ccccc1	0	5.8*	11	0	0	-5
O=C(Nc1ccc(Br)cn1)c1ccc(N2CCCCC2)c([N+](=O)[O-])c1	0	6.5*	-59	-4	2	9
Cc1cc(C2C(C#N)=C(N)N(c3ccccc3Cl)C3=C2C(=O)CCC3)c(C)s1 (centres undefined)	0	-2	4	7	.	.
O=C(COc1ccc(Br)cc1)Nc1ccc(Cl)cn1	0	11*	-40	8	0	14
N#CC1=C(N)Oc2n[nH]c(-c3ccccc3)c2C1c1ccc(Cl)c([N+](=O)[O-])c1 (centres undefined)	0	6.1*	-2	-3	0	3
Cc1cccc(CN2CCN(C(=O)c3ccccc3F)CC2)c1	0	2	7	43	.	.
CCCOc1ccc(NC(=O)C2CC(=O)N(CC)C(=Nc3ccc(C)c(C)c3)S2)cc1 (centres undefined)	0	7.3*	-3	8	3	13
CCC(=O)NCCSc1ncc(-c2ccccc2)[nH]1	0	5.2*	-14	5	-1	-2
CN(C)CC(C)(C)C1OCC2(CO1)COC(C(C)(C)CN(C)C)OC2 (centres undefined)	0	6.9*	13	13	0	-2
Cc1ccc(CCn2c(C)c(C)c3ccccc32)cn1	1	3	-3	9	.	.
CC(=O)CC(O)(c1ccccc1)C(F)(F)C(F)F (centres undefined)	0	1	-14	5	.	.
CCNC(=O)O/N=C1\C(=O)N(c2ccccc2)c2ccccc21	0	0	-1	5	.	.
C/C(=N\NC(=O)c1nnn(-c2nonc2N)c1-c1ccccc1)c1ccc(O)cc1	0	2	13	1	.	.
O=C1CCC([N+](=O)[O-])C(c2ccc(Cl)c(Cl)c2)N1 (centres undefined)	0	-1	-6	-7	.	.
O=C(NCc1ccc(F)cc1)c1cnc(N2CCN(c3ccccn3)CC2)c2ccccc12	0	-1	8	1	.	.
O=[N+]([O-])c1ccc(C2Nc3ccccc3S(=O)(=O)N2Cc2ccccc2)cc1 (centres undefined)	0	6.7*	-3	3	0	-6
